MEKK2 WT-MEK5 = raises or lowers MEK5 binding to wildtype human MEKK2 PB1 domain; bead flow cytometry, Alexa488-MEK5 binding to MEKK2 WT; actives lie on both sides; 1.1% of 290,000 active; binding response (% of control), % at 10 µM; AID 1531; Q9Y2U5; in the data active means binding response below about 67% or above about 130%
MEKK2mut PB1 HTS = signal of MEK5 binding to mutant human MEKK2 PB1 domain; bead flow cytometry, Alexa488-MEK5 binding to MEKK2 mutant; percent response, % at 10 µM; 0.35% of 290,000 active; in the data active means percent response above about 24%, passing the limit was not always enough
MEKK3 PB1 HTS = MEKK3-MEK5 PB1 interaction, increase or decrease | Q99759 | 1.4% of 290,000 active | bead-based flow cytometry, Alexa488-MEK5 binding to MEKK3; actives lie on both sides; 0 = blocked by unlabeled MEK5, 100 = vehicle | binding response (% of control), % at 10 µM;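 active means binding response more than 3 SD above or below the average of its plate-row segment, actives on both sides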;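 further: Alexa488 bead fluorescence after subtracting the streptavidin-only scavenger bead signal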
GRK2 inh = inhibitors of human GRK2 displacing RNA aptamer | bead flow cytometry, FAM-aptamer displacement from GRK2 | P25098 | 0.59% of 330,000 active | inhibition of aptamer binding, % at 10 µM;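 active means inhibition of aptamer binding above 40%, roughly 3 SD of noise, on plates passing a quality check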;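 further: median bead fluorescence of bound FAM aptamer so fluorescent compounds give negative values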
Target sequence (P25098 whole entry, looked up): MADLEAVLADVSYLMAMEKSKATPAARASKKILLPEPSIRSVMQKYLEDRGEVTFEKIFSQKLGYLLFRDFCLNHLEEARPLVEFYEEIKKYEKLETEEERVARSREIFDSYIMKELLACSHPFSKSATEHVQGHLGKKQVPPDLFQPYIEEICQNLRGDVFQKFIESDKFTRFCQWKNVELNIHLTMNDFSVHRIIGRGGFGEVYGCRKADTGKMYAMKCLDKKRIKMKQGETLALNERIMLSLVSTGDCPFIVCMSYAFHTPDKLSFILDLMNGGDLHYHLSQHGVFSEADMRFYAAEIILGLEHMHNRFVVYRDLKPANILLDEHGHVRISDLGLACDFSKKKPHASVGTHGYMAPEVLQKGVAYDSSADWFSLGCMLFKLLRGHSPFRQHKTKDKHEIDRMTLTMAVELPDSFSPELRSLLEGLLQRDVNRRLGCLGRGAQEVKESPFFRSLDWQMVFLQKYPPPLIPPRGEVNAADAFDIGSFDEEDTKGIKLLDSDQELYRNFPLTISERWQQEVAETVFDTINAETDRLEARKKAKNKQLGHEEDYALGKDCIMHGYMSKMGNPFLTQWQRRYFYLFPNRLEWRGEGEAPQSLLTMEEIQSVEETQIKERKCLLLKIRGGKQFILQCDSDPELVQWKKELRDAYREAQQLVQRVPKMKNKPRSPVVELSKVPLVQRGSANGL
MEKK2wt confirm = raises or lowers MEK5 binding to wildtype human MEKK2, retest. shares compounds with MEKK3 PB1 HTS. bead flow cytometry, Alexa488-MEK5 binding to MEKK2 WT; actives lie on both sides. binding response (% of control), % at 10 µM. 2.4% of 5,900 active. AID 1892; in the data active means binding response below about 16% or above about 210%; inactive means in between
MEKK2mut-MEK5 = signal of MEK5 binding to mutant human MEKK2, retest | percent response, % at 10 µM | 2% of 5,900 active | AID 1893 | shares compounds with MEKK3 PB1 HTS | bead flow cytometry, Alexa488-MEK5 binding to MEKK2 mutant; in the data active means percent response mostly above about 71%, no sharp cut-off; inactive means mostly below about 38%;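 further: higher means compound restores mutant binding toward wildtype level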
MEKK3 confirm = confirmation of inhibitors of MEK5 binding to human MEKK3 | shares compounds with MEKK3 PB1 HTS | bead flow cytometry, Alexa488-MEK5 binding to MEKK3; hits give low values | binding response (% of control), % at 10 µM | 1.8% of 5,900 active | AID 1894;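 active means binding response below 72% of control, or above a set upper limit, though filed actives all read lower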
Numbers stand for hits; n = inactive; x = no result shown; [ ] = remark or other dose. An excerpt weighted towards active compounds, which were near 2.5% of everything screened.

SMILES | MEKK2 WT-MEK5 | MEKK2mut PB1 HTS | MEKK3 PB1 HTS | GRK2 inh | MEKK2wt confirm | MEKK2mut-MEK5 | MEKK3 confirm
COC(=O)CS(=O)(=O)c1cccc2cccnc12 | 4.0[inhibitor] | n | 3.0[inhibitor] | n | n | n | n
O=C(Nc1nnc(-c2ccncc2)o1)c1ccccc1F | n | n | 129 | n | n | n | n
CNC(=O)Nc1cccc(C(F)(F)F)c1 | n | n | n | n | x | x | x
O=C(NC(Cc1ccccc1)C(=O)O)/C(=C/c1ccc([N+](=O)[O-])cc1)NC(=O)c1ccc(Br)o1 (stereo not drawn) | n | n | n | n | x | x | x
CC(C)CC(=O)NC(=S)Nc1cccc(NC(=O)c2ccccc2)c1 | n | n | 154.0 | n | n | n | n
Cc1ccc(S(=O)(=O)NCC(=O)OCc2csc(-c3ccccc3)n2)cc1 | n | n | n | n | x | x | x
O=C(COC(=O)c1ccc(S(=O)(=O)N2CCc3ccccc3C2)cc1)NC1CCS(=O)(=O)C1 (stereo not drawn) | n | n | 50[inhibitor] | n | n | n | n
CSCCC1(C(=O)O)NC(c2ccccc2O)C2C(=O)N(C(C)C)C(=O)C21 (stereo not drawn) | n | n | n | n | x | x | x
O=C(COC(=O)c1oc2ccccc2c1CSc1ccc(Cl)cc1)NC1CCCC1 | n | n | n | n | x | x | x
CCNc1nc(NCC)n2c(SCC(=O)Nc3ccc(CC)cc3)nnc2n1 | x | x | x | n | x | x | x
COC(CNC(=O)C(=O)Nc1cc2c3c(c1)CCN3C(=O)CC2)OC | n | n | n | n | x | x | x
COc1ccc(-c2csc(N(CCCN(C)C)C(=O)c3ccc(C(C)(C)C)cc3)n2)cc1 | 162 | 26 | n | n | n | n | n
Nc1c(C(=O)CSc2nnc(-c3ccccc3F)o2)c(=O)[nH]c(=O)n1C1CC1 | x | x | x | n | x | x | x
O=C(O)c1cccc(N2C(=O)c3cccc(Oc4ccc(Cl)cc4)c3C2=O)c1 | n | n | 131 | n | n | n | n
COc1cc(/C=N/Nc2ccccn2)ccc1OCC(C)C | n | n | n | n | x | x | x
Cc1nc2ccccc2n1S(=O)(=O)N(C)C | n | n | 141 | n | n | n | n
CCc1nnc(NC(=O)/C=C/c2ccco2)s1 | n | n | 131 | n | n | n | n
CCOc1ccc(CCNC(=O)C(C)n2nc(C)n3c(cc4occc43)c2=O)cc1OCC (stereo not drawn) | 69[inhibitor] | n | n | n | n | n | n
COc1cc([C@H]2OC[C@H]3[C@@H]2CO[C@H]3c2ccc(O)c(OC)c2)ccc1O | x | x | x | n | x | x | x
Cc1ccc(OCC(=O)Nc2ccccc2-c2ccccc2)cc1 | n | n | n | n | x | x | x
c1ccc2c(c1)OCC(c1nnc3n1-c1ccccc1SC3)O2 (stereo not drawn) | n | n | n | n | x | x | x
Nc1ccc2nc(-c3cccc(-c4nc5ccc(N)cc5[nH]4)n3)[nH]c2c1 | n | n | 79[inhibitor] | n | n | n | n
c1ccc(-c2nnc(CN3CCCc4ccccc43)o2)cc1 | 9.0 | 26 | n | n | n | n | n
O=C(CSc1n[nH]c(-c2cccnc2)n1)Nc1ccc([N+](=O)[O-])cc1 | n | n | n | n | x | x | x
COc1cc(OC)c(CN2CCc3c([nH]c4ccccc34)C2)cc1Br | n | 30 | n | n | n | n | n
SMILES | MEKK2 WT-MEK5 | MEKK2mut PB1 HTS | MEKK3 PB1 HTS | GRK2 inh | MEKK2wt confirm | MEKK2mut-MEK5 | MEKK3 confirm
CC(C)=CCc1c(O)cc2c(=O)c3ccc(O)cc3oc2c1O | n | n | n | n | x | x | x
CC1=CC2=NC(=O)/C(=C/c3cccn3Cc3ccccc3)C(=N)N2O1 | n | n | n | n | x | x | x
O=C(C[n+]1cccc(CNC(=O)c2ccc(OC(F)F)cc2)c1)Nc1cc(C(F)(F)F)ccc1Cl | 144.0 | n | n | n | n | n | n
CC(=O)c1ccc(N2CCc3ccccc3C2)c([N+](=O)[O-])c1 | n | n | 72[inhibitor] | n | n | n | n
COC/C=C/C1=CC2=CC(=O)C(C)(OC(=O)c3ccco3)C(=O)C2=CO1 (stereo not drawn) | 72[inhibitor] | n | n | x | n | n | n
COc1ccc(C2=NNC(=O)CC2)cc1 | n | n | n | n | x | x | x
CCOCC(=O)N1CCN(c2ccccc2OC)CC1 | n | 53 | n | n | n | n | n
CNC(=O)C(=O)Nc1ccc(C)cc1C | n | n | n | n | x | x | x
O=C(NCCN1CCCCCC1)C1CCN(S(=O)(=O)N2CCOCC2)CC1 | n | 39.0 | n | n | n | n | n
C#CCOCCOCCOCCNc1nc(N2CCN(C(=O)[C@H](CCCCN)n3cc(CCCC)nn3)CC2)nc(N2CCN(C(=O)[C@H](CCCCN)n3cc(CCCC)nn3)CC2)n1 | 159 | n | n | x | n | n | n
Cc1cc(C)n2nc(Nc3ccccc3)cc2n1 | n | n | 81[inhibitor] | n | n | n | n
OCCCNc1cc(-c2ccnc(Nc3cccc(Cl)c3)n2)ccn1 | n | n | n | n | x | x | x
Cc1ccc(NC(=O)CSc2nnc(COc3ccc(C#N)cc3)n2-c2ccccc2)cc1C | 1.0[inhibitor] | n | 1.0[inhibitor] | n | n | n | n
O=C(O)CC1(CC(=O)NCc2ccncc2)CCCCC1 | n | n | n | n | x | x | x
O=C(Nc1ccc2oc(=O)ccc2c1)c1cc([N+](=O)[O-])ccc1N1CCOCC1 | n | n | n | n | x | x | x
CNCc1ccccc1OCC(=O)Nc1ccccc1 | n | n | n | n | x | x | x
O=C1CCCc2c1[nH]c1ccccc21 | n | n | 128 | n | n | n | n
Cc1cc(OCC(O)CN2CCN(C)CC2)ccc1C(C)C (stereo not drawn) | n | n | n | n | x | x | x
Cc1cccc(CN2CCc3c([nH]c4ccccc34)C2)c1 | n | n | n | n | x | x | x
CCCc1cc(C(=O)NNC(=S)Nc2cccc(C)c2)cs1 | n | n | 129 | n | n | n | n
CSCCCNC(=S)N1CCN(c2ccc(C(C)=O)cc2)CC1 | 6.0[inhibitor] | n | 5.0[inhibitor] | n | n | n | n
CCC(C)(C)n1nnnc1CN(Cc1cc2cc(OC)ccc2[nH]c1=O)C1CCCC1 | n | n | 82[inhibitor] | n | n | n | n
CCc1cccc(C)c1NC(=O)CCCN1C(=O)NC(C)(C)C1=O | x | x | x | n | x | x | x
CC(C)(C)c1ccc(CNc2ccc([N+](=O)[O-])cn2)cc1 | n | n | 145.0 | n | n | n | n
O=Cc1cn(CC(=O)N2CCCCCC2)c2ccccc12 | n | n | n | n | x | x | x
COC(=O)CCC(=O)OC1(C)C(=O)C=C2C=C(C3CC3)N(CCc3c[nH]c4ccccc34)C=C2C1=O (stereo not drawn) | 0.0[inhibitor] | n | 0.0[inhibitor] | n | n | n | n
O=C(NCc1ccco1)C1CC(c2ccc(Cl)cc2)=NO1 (stereo not drawn) | n | n | n | n | x | x | x
COc1cccc(C(=O)Nc2cc(NC(=O)c3cccs3)ccc2C)c1OC | n | 24.0 | n | n | n | n | n
COCC(=O)N(C)c1nnc(-c2cnccn2)s1 | -1.0[inhibitor] | n | 0.0[inhibitor] | n | n | n | n
O=c1c([N+](=O)[O-])c[nH]c2ccccc12 | n | n | 135 | n | n | n | n

Source: PubChem (NMMLSC)
